Results taken from PubChem BioAssay AID694 (Emory University Molecular Libraries Screening Center, 2007).
Screen size: about 1,300 compounds; about 25 (2%) were called active. The rule behind the calls is not given here. Shown is part of a subset that was picked to be rich in actives.

Molecular target: Estrogen receptor (Homo sapiens) (UniProt P03372)
Experiment: ERα coactivator peptide binding inhibitors, primary screen, biochemical, LOPAC library, TR-FRET (AID 694);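 note: receptor was agonist-bound with estradiol present during the assay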
Conditions: TR-FRET ERalpha-coactivator peptide binding, stronger effect = higher value

Chain of Estrogen receptor (Homo sapiens) (P03372 whole entry, looked up): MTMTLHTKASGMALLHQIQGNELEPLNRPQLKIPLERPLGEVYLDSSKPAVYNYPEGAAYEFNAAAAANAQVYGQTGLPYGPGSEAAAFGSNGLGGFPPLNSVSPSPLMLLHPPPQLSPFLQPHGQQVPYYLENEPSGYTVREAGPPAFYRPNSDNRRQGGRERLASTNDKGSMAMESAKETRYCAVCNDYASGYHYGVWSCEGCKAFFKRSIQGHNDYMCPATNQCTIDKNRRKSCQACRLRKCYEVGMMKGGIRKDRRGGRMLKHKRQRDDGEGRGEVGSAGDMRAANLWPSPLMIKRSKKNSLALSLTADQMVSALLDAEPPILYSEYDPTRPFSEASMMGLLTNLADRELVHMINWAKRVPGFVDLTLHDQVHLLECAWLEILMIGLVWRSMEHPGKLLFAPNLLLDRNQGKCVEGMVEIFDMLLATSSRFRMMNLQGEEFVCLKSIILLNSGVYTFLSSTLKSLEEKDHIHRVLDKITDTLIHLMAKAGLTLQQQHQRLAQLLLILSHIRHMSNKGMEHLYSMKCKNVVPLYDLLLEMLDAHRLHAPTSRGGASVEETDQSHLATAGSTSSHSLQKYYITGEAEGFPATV

Compound | inhibition (at 45 µM) | inhibition (inhibition, at 15 µM) [%]
CN1C[C@@H](CS(=O)(=O)N(C)C)C[C@@H]2c3cccc4c3c(cn4C)C[C@H]21 | -2.14% (inactive) | -2.21
N[C@@H](Cn1cc(I)c(=O)[nH]c1=O)C(=O)O | 0.52% (inactive) | 3.65
O=[N+]([O-])c1ccc(O[C@@H]2O[C@H](CO)[C@@H](O)[C@H](O)[C@H]2F)c([N+](=O)[O-])c1 | -0.11% (inactive) | 6.88
Fc1ccc(C(OCCN2CCN(CCCc3ccccc3)CC2)c2ccc(F)cc2)cc1 | -7.86% (inactive) | -2.51
CN(N=O)c1cc(O)ccc1O | 98.6% [fluorescence artefact?] (active) | 95.4
COC(=O)c1cc2c(cn1)[nH]c1ccccc12 | -2.45% (inactive) | 2.65
CCCN(CCC)[C@@H]1CCc2ccc(O)cc2C1 | -8.07% (inactive) | 3.7
CC[C@@H](CO)NC(=O)[C@@H]1C=C2c3cccc4[nH]cc(c34)C[C@H]2N(C)C1 | 6.08% (inactive) | 0.61
CO[C@H]1CC=C2CCN3CCC4=C(CC(=O)OC4)[C@]23C1 | -3.26% (inactive) | 3.57
C=CCN1CCC2(C)c3cc(O)ccc3CC1C2C (stereo not given) | -11.9% (inactive) | -3.04
O=C(O)[C@@H]1CCN1 | -15.6% (inactive) | -3.72
N[C@@H](CCl)C(=O)O | -9.05% (inactive) | -4.18
CN(N=O)c1ccc(O)c(O)c1 | 99.9% [fluorescence artefact?] (active) | 100
CCCN(CCC)CCc1ccc(O)c(O)c1 | -9.9% (inactive) | 5.4
Clc1ccc(C(c2ccc(Cl)cc2)n2cc[n+](CC(OCc3ccc(Cl)cc3Cl)c3ccc(Cl)cc3Cl)c2)cc1 (stereo not given) | 59.5% [fluorescence artefact?] (active) | 52.6
c1ccc2c(N3CCNCC3)cccc2c1 | -1.45% (inactive) | 2.78
NC(Cc1cc(O)c(O)cc1O)C(=O)O (stereo not given) | 100% [fluorescence artefact?] (active) | 100
CCCN(CCC)C1CCc2ccc(O)cc2C1 (stereo not given) | -3.18% (inactive) | 3.52
C[C@@H]1O[C@H](C[N+](C)(C)C)CS1 | -6.11% (inactive) | 5.81
Cc1o[nH]c(=O)c1CC(N)C(=O)O (stereo not given) | -4.5% (inactive) | -1.59
